Data taken from PubChem BioAssay AID1159580 (chemical genetic matrix, 2015).
Several values for one entry are separate records, joined by “and”; a condition that tells them apart may be missing. Identical values can stand only once. Out of some 5,500 compounds screened, about 2,000 (36%) were called active. Roughly 18% stayed inconclusive and do not appear here. Cut-off read from the data, not from the text of the source: active = normalized growth mostly below about 0.91 (no sharp cut-off); inconclusive = no clear call, values can overlap the other calls; inactive = mostly above about 0.92. The list shows a part of the results.

Assay: chemical genetic growth profiling, strain panel (AID 1159580);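 note: tested at 20 µM; growth read once vehicle control cultures reached saturation at 30 °C; 1 = growth at the plate median or of vehicle wells; lower values mean less growth of the strain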
Details: S. cerevisiae deletion strains, growth OD

Measured: normalized growth

OC[C@@H]1CCCN2CCCC[C@H]12
inactive: locus YAL013W, strain DEP1, active compounds read low 0.983 | locus YAL021C, strain ccr4, active compounds read low 1.05 | locus YAL026C, strain drs2, active compounds read low 1.04 | locus YAL030W, strain snc1, active compounds read low 1.03 | locus YBL061C, strain skt5, active compounds read low 1.03 | locus YBR009C, strain hhf1, active compounds read low 1.01 | locus YBR021W, strain FUR4, active compounds read low 0.998 | locus YBR023C, strain chs3, active compounds read low 1.05 | locus YBR171W, strain sec66, active compounds read low 1.05 | locus YBR229C, strain ROT2, active compounds read low 0.998 | locus YBR231C, strain swc5, active compounds read low 1.03 | locus YBR279W, strain paf1, active compounds read low 1.03 | locus YCL011C, strain gbp2, active compounds read low 1.03 | locus YCL016C, strain dcc1, active compounds read low 1.03 | locus YCL029C, strain bik1, active compounds read low 1.02 | locus YCL061C, strain MRC1, active compounds read low 1.02 | locus YCL069W, strain vba3, active compounds read low 1.04 | locus YCR088W, strain abp1, active compounds read low 1.04 | locus YDL005C, strain med2, active compounds read low 1.03 | locus YDL035C, strain GPR1, active compounds read low 1.01 | locus YDL040C, strain nat1, active compounds read low 1.02 | locus YDL074C, strain BRE1, active compounds read low 1.01 | locus YDL101C, strain DUN1, active compounds read low 1.01 | locus YDL134C, strain PPH21, active compounds read low 0.989 | locus YDL185W, strain tfp1, active compounds read low 1.02 | locus YDL192W, strain arf1, active compounds read low 1.01 | locus YDR001C, strain nth1, active compounds read low 1.02 | locus YDR069C, strain doa4, active compounds read low 1.01 | locus YDR101C, strain arx1, active compounds read low 1.02 | locus YDR137W, strain rgp1, active compounds read low 1.05 | locus YDR159W, strain sac3, active compounds read low 0.961 | locus YDR162C, strain NBP2, active compounds read low 1.01 | locus YDR195W, strain ref2 1.02 | locus YDR297W, strain sur2, active compounds read low 1.01 | locus YDR318W, strain mcm21, active compounds read low 1.01 | locus YDR334W, strain swr1, active compounds read low 1.02 | locus YDR335W, strain msn5, active compounds read low 1.04 | locus YDR388W, active compounds read low 1.01 | locus YDR392W, strain spt3, active compounds read low 0.945 | locus YDR502C, strain sam2, active compounds read low 1.01 | locus YEL003W, strain gim4, active compounds read low 1.04 | locus YEL037C, strain rad23, active compounds read low 1.03 | locus YEL061C, strain CIN8 (second series), active compounds read low 1.02 | locus YEL061C, strain CIN8, active compounds read low 1 | locus YER015W, strain faa2, active compounds read low 1.03 | locus YER016W, strain bim1, active compounds read low 1.02 | locus YER110C, active compounds read low 1.02 | locus YER111C, strain swi4, active compounds read low 1.03 | locus YER155C, strain BEM2 (second series), active compounds read low 1 | locus YER155C, strain BEM2, active compounds read low 0.996 | locus YER167W, strain BCK2, active compounds read low 1 | locus YFR010W, strain ubp6, active compounds read low 1.01 | locus YGL078C, strain dbp3, active compounds read low 1 | locus YGL086W, strain mad1, active compounds read low 1.01 | locus YGL167C, strain pmr1, active compounds read low 1.02 | locus YGL173C, strain kem1, active compounds read low 1.02 | locus YGL227W, strain vid30, active compounds read low 1.03 | locus YGL240W, strain doc1, active compounds read low 1.01 | locus YGL248W, strain PDE1, active compounds read low 0.993 | locus YGL253W, strain hxk2, active compounds read low 1.05 | locus YGR078C, strain PAC10, active compounds read low 1 | locus YGR135W, strain pre9, active compounds read low 0.993 | locus YGR252W, strain gcn5, active compounds read low 0.957 | locus YHR013C, strain ard1, active compounds read low 1.03 | locus YHR027C, strain rpn1, active compounds read low 1.01 | locus YHR030C, strain SLT2, active compounds read low 0.998 and 1.01 | locus YHR079C, strain IRE1 (second series), active compounds read low 1.01 | locus YHR079C, strain IRE1, active compounds read low 1.02 | locus YHR094C, strain hxt1, active compounds read low 1.01 | locus YHR129C, strain ARP1, active compounds read low 1.01 | locus YHR142W, strain chs7, active compounds read low 1.04 | locus YHR200W, strain rpn10, active compounds read low 1.02 | locus YIL066C, strain RNR3, active compounds read low 1.01 | locus YIL073C, strain SPO22, active compounds read low 1.05 | locus YIL125W, strain kgd1, active compounds read low 1.01 | locus YIR030C, strain dcg1, active compounds read low 1.01 | locus YJL092W, strain hpr5, active compounds read low 1.03 | locus YJL095W, strain BCK1 (second series), active compounds read low 1.02 | locus YJL095W, strain BCK1, active compounds read low 1.03 and 1 | locus YJL115W, strain asf1, active compounds read low 1.03 | locus YJL129C, strain trk1, active compounds read low 1.06 | locus YJL134W, strain LCB3, active compounds read low 0.978 | locus YJL154C, strain vps35, active compounds read low 1.02 | locus YJL164C, strain tpk1, active compounds read low 1.02 | locus YJL166W, strain qcr8, active compounds read low 1.02 | locus YJL168C, strain set2, active compounds read low 1 | locus YJL187C, strain SWE1 (second series), active compounds read low 1.02 | locus YJL187C, strain SWE1, active compounds read low 1.04 | locus YJR043C, strain POL32, active compounds read low 0.992
